Measured values as given in PubChem BioAssay AID1159580 (chemical genetic matrix, 2015).
Among all 5,500 compounds or so, about 2,000 (36%) were called active. About 18% were inconclusive and are not listed. Cut-off read from the data, not from the text of the source: active = normalized growth mostly below about 0.91 (no sharp cut-off); inconclusive = no clear call, values can overlap the other calls; inactive = mostly above about 0.92. This is one part of the list.

Experiment: chemical genetic growth profiling, strain panel (AID 1159580);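 note: tested at 20 µM; growth read once vehicle control cultures reached saturation at 30 °C; 1 = growth at the plate median or of vehicle wells; lower values mean less growth of the strain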
Settings: growth OD

Measured: normalized growth

N[C@@H](Cc1ccc(N(CCCl)CCCl)cc1)C(=O)O
inactive: S. cerevisiae deletion strains, locus YJR075W, strain HOC1, stronger effect = lower value 0.986 | S. cerevisiae deletion strains, locus YKL009W, strain mrt4, stronger effect = lower value 0.961 | S. cerevisiae deletion strains, locus YKL068W, stronger effect = lower value 0.971 | S. cerevisiae deletion strains, locus YKL085W, strain MDH1 (second series), stronger effect = lower value 0.991 | S. cerevisiae deletion strains, locus YKL085W, strain MDH1, stronger effect = lower value 0.991 | S. cerevisiae deletion strains, locus YKL160W, strain elf1, stronger effect = lower value 0.968 | S. cerevisiae deletion strains, locus YKL190W, strain CNB1, stronger effect = lower value 0.98 | S. cerevisiae deletion strains, locus YKR001C, strain vps1, stronger effect = lower value 0.961 | S. cerevisiae deletion strains, locus YKR026C, strain gcn3, stronger effect = lower value 0.979 | S. cerevisiae deletion strains, locus YKR091W, strain srl3, stronger effect = lower value 0.975 | S. cerevisiae deletion strains, locus YLL001W, strain dnm1, stronger effect = lower value 0.929 | S. cerevisiae deletion strains, locus YLL026W, stronger effect = lower value 0.989 | S. cerevisiae deletion strains, locus YLL041C, strain sdh2, stronger effect = lower value 0.982 | S. cerevisiae deletion strains, locus YLR027C, strain aat2, stronger effect = lower value 0.995 | S. cerevisiae deletion strains, locus YLR039C, strain RIC1, stronger effect = lower value 0.96 | S. cerevisiae deletion strains, locus YLR058C, strain SHM2, stronger effect = lower value 0.968 | S. cerevisiae deletion strains, locus YLR102C, strain apc9, stronger effect = lower value 0.981 | S. cerevisiae deletion strains, locus YLR113W, strain HOG1, stronger effect = lower value 1.03 | S. cerevisiae deletion strains, locus YLR221C, strain rsa3, stronger effect = lower value 0.958 | S. cerevisiae deletion strains, locus YLR258W, strain gsy2, stronger effect = lower value 0.983 | S. cerevisiae deletion strains, locus YLR262C, strain YPT6 (second series), stronger effect = lower value 0.979 | S. cerevisiae deletion strains, locus YLR262C, strain YPT6, stronger effect = lower value 0.898 | S. cerevisiae deletion strains, locus YLR268W, strain sec22, stronger effect = lower value 0.967 | S. cerevisiae deletion strains, locus YLR320W, strain mms22, stronger effect = lower value 0.97 | S. cerevisiae deletion strains, locus YLR330W, strain CHS5, stronger effect = lower value 0.986 | S. cerevisiae deletion strains, locus YLR342W, strain FKS1 (second series), stronger effect = lower value 0.983 | S. cerevisiae deletion strains, locus YLR342W, strain FKS1, stronger effect = lower value 0.978 | S. cerevisiae deletion strains, locus YLR357W, strain rsc2, stronger effect = lower value 0.954 | S. cerevisiae deletion strains, locus YLR370C, strain arc18, stronger effect = lower value 0.978 | S. cerevisiae deletion strains, locus YLR371W, strain rom2, stronger effect = lower value 0.978 | S. cerevisiae deletion strains, locus YLR384C, strain iki3, stronger effect = lower value 0.985 | S. cerevisiae deletion strains, locus YLR418C, strain cdc73, stronger effect = lower value 0.976 | S. cerevisiae deletion strains, locus YML016C, strain PPZ1, stronger effect = lower value 0.982 | S. cerevisiae deletion strains, locus YML032C, strain rad52, stronger effect = lower value 0.979 | S. cerevisiae deletion strains, locus YML120C, strain ndi1, stronger effect = lower value 0.952 | S. cerevisiae deletion strains, locus YML124C, strain tub3, stronger effect = lower value 0.987 | S. cerevisiae deletion strains, locus YMR058W, strain fet3, stronger effect = lower value 0.983 | S. cerevisiae deletion strains, locus YMR078C, strain ctf18, stronger effect = lower value 0.961 | S. cerevisiae deletion strains, locus YMR125W, strain sto1, stronger effect = lower value 0.97 | S. cerevisiae deletion strains, locus YMR129W, stronger effect = lower value 0.981 | S. cerevisiae deletion strains, locus YMR205C, strain PFK2, stronger effect = lower value 0.974 | S. cerevisiae deletion strains, locus YMR223W, strain ubp8, stronger effect = lower value 0.987 | S. cerevisiae deletion strains, locus YMR231W, strain pep5, stronger effect = lower value 0.987 | S. cerevisiae deletion strains, locus YMR263W, strain SAP30, stronger effect = lower value 0.982 | S. cerevisiae deletion strains, locus YMR307W, strain GAS1, stronger effect = lower value 0.915 | S. cerevisiae deletion strains, locus YNL067W, strain RPL9B, stronger effect = lower value 0.984 | S. cerevisiae deletion strains, locus YNL071W, strain lat1, stronger effect = lower value 0.932 | S. cerevisiae deletion strains, locus YNL128W, strain TEP1, stronger effect = lower value 0.982 | S. cerevisiae deletion strains, locus YNL153C, strain GIM3, stronger effect = lower value 0.976 | S. cerevisiae deletion strains, locus YNL183C, strain NPR1, stronger effect = lower value 0.966 | S. cerevisiae deletion strains, locus YNL209W, strain ssb2, stronger effect = lower value 0.983 | S. cerevisiae deletion strains, locus YNL233W, strain BNI4, stronger effect = lower value 0.994 | S. cerevisiae deletion strains, locus YNL248C, strain rpa49, stronger effect = lower value 0.978 | S. cerevisiae deletion strains, locus YNL250W, strain rad50, stronger effect = lower value 0.969 | S. cerevisiae deletion strains, locus YNL271C, strain bni1, stronger effect = lower value 0.979 | S. cerevisiae deletion strains, locus YNL298W, strain CLA4, stronger effect = lower value 0.979 | S. cerevisiae deletion strains, locus YNL307C, strain MCK1, stronger effect = lower value 0.985 | S. cerevisiae deletion strains, locus YNL322C, strain KRE1 (second series), stronger effect = lower value 0.989 | S. cerevisiae deletion strains, locus YNL322C, strain KRE1, stronger effect = lower value 0.982 | S. cerevisiae deletion strains, locus YNR049C, strain mso1, stronger effect = lower value 0.977 | S. cerevisiae deletion strains, locus YNR052C, strain pop2, stronger effect = lower value 0.974 | S. cerevisiae deletion strains, locus YOL006C, strain TOP1, stronger effect = lower value 0.954 | S. cerevisiae deletion strains, locus YOL012C, strain htz1 0.837 | S. cerevisiae deletion strains, locus YOL147C, strain pex11, stronger effect = lower value 0.986 | S. cerevisiae deletion strains, locus YOR001W, strain rrp6, stronger effect = lower value 0.988 | S. cerevisiae deletion strains, locus YOR061W, strain CKA2, stronger effect = lower value 0.962 | S. cerevisiae deletion strains, locus YOR069W, strain VPS5, stronger effect = lower value 0.998 | S. cerevisiae deletion strains, locus YOR070C, strain gyp1, stronger effect = lower value 0.979 | S. cerevisiae deletion strains, locus YOR080W, strain dia2, stronger effect = lower value 0.995 | S. cerevisiae deletion strains, locus YOR083W, strain WHI5, stronger effect = lower value 0.963 | S. cerevisiae deletion strains, locus YOR106W, strain vam3, stronger effect = lower value 0.996 | S. cerevisiae deletion strains, locus YOR136W, strain idh2, stronger effect = lower value 0.989 | S. cerevisiae deletion strains, locus YOR144C, strain elg1, stronger effect = lower value 0.99 | S. cerevisiae deletion strains, locus YOR184W, strain ser1, stronger effect = lower value 0.96 | S. cerevisiae deletion strains, locus YOR231W, strain MKK1, stronger effect = lower value 1.01 | S. cerevisiae deletion strains, locus YOR265W, strain rbl2, stronger effect = lower value 0.989 | S. cerevisiae deletion strains, locus YOR270C, strain vph1, stronger effect = lower value 0.981 | S. cerevisiae deletion strains, locus YOR290C, strain snf2, stronger effect = lower value 0.909 | S. cerevisiae deletion strains, locus YOR316C, strain cot1, stronger effect = lower value 0.97 | S. cerevisiae deletion strains, locus YPL051W, strain arl3, stronger effect = lower value 0.974 | S. cerevisiae deletion strains, locus YPL055C, strain LGE1, stronger effect = lower value 0.963 | S. cerevisiae deletion strains, locus YPL078C, strain atp4, stronger effect = lower value 0.974 | S. cerevisiae deletion strains, locus YPL106C, strain sse1, stronger effect = lower value 0.976 | S. cerevisiae deletion strains, locus YPL240C, strain hsp82, stronger effect = lower value 0.989 | S. cerevisiae deletion strains, locus YPL241C, strain CIN2, stronger effect = lower value 1.04 | S. cerevisiae deletion strains, locus YPL256C, strain CLN2, stronger effect = lower value 1.02 | S. cerevisiae deletion strains, locus YPR119W, strain clb2, stronger effect = lower value 0.991 | S. cerevisiae deletion strains, locus YPR141C, strain kar3, stronger effect = lower value 0.961 | S. cerevisiae deletion strains, locus YPR163C, strain tif3, stronger effect = lower value 0.984 | S. cerevisiae deletion strains, locus YPR167C, strain met16, stronger effect = lower value 0.972 | S. cerevisiae deletion strains, strain wtn01, stronger effect = lower value 0.982 | S. cerevisiae strains, strain wild type, stronger effect = lower value 0.983
